Source: the supplement of paper PMC6897291

Assays:
U-2932 [1] = assay: growth inhibition by drug alone (1 - RLU/untreated control) (fraction); higher = stronger inhibition; settings: 177Lu-lilotomab satetraxetan 0 ug/ml
Summary of the method: (§1)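 Growth inhibition was calculated from RealTime-Glo RLU against untreated no-drug wells. Values equal 1 − RLU/mean of 48 untreated no-drug wells per plate, read daily from day 3 after 1 h at 37°C. RIVA and U-2932 cells, with or without 18 h pretreatment by a radiolabelled anti-CD37 antibody conjugate (~600 MBq/mg; 0.5 µg/ml RIVA, 1 µg/ml U-2932), were washed and plated at 3,000 cells/well on compound-printed plates at 10/100 nM (RIVA) or 10/1,000 nM (U-2932).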

U-2932 [2] = assay: growth inhibition by drug plus 177Lu-lilotomab satetraxetan (1 - RLU/untreated control) (fraction); higher = stronger inhibition; settings: 177Lu-lilotomab satetraxetan 1 ug/ml
Summary of the method: as §1

RIVA [3] = assay: as above; settings: 177Lu-lilotomab satetraxetan 0.5 ug/ml
Summary of the method: as §1

RIVA [4] = assay: growth inhibition by drug alone (1 - RLU/untreated control) (fraction); higher = stronger inhibition; settings: 177Lu-lilotomab satetraxetan 0 ug/ml
Summary of the method: as §1

| SMILES | growth inhibition by drug alone (U-2932 [1]; 10 nM, time (day): 3) | growth inhibition by drug alone (U-2932 [1]; 10 nM, time (day): 4) | growth inhibition by drug alone (U-2932 [1]; 10 nM, time (day): 5) | growth inhibition by drug alone (U-2932 [1]; 10 nM, time (day): 6) | growth inhibition by drug alone (U-2932 [1]; 1000 nM, time (day): 3) | growth inhibition by drug alone (U-2932 [1]; 1000 nM, time (day): 4) | growth inhibition by drug alone (U-2932 [1]; 1000 nM, time (day): 5) | growth inhibition by drug alone (U-2932 [1]; 1000 nM, time (day): 6) | growth inhibition by drug plus 177Lu-lilotomab satetraxetan (U-2932 [2]; 10 nM, time (day): 3) | growth inhibition by drug plus 177Lu-lilotomab satetraxetan (U-2932 [2]; 10 nM, time (day): 4) | growth inhibition by drug plus 177Lu-lilotomab satetraxetan (U-2932 [2]; 10 nM, time (day): 5) | growth inhibition by drug plus 177Lu-lilotomab satetraxetan (U-2932 [2]; 10 nM, time (day): 6) | growth inhibition by drug plus 177Lu-lilotomab satetraxetan (U-2932 [2]; 1000 nM, time (day): 3) | growth inhibition by drug plus 177Lu-lilotomab satetraxetan (U-2932 [2]; 1000 nM, time (day): 4) | growth inhibition by drug plus 177Lu-lilotomab satetraxetan (U-2932 [2]; 1000 nM, time (day): 5) | growth inhibition by drug plus 177Lu-lilotomab satetraxetan (U-2932 [2]; 1000 nM, time (day): 6) | growth inhibition by drug plus 177Lu-lilotomab satetraxetan (RIVA [3]; 10 nM, time (day): 3) | growth inhibition by drug plus 177Lu-lilotomab satetraxetan (RIVA [3]; 10 nM, time (day): 4) | growth inhibition by drug plus 177Lu-lilotomab satetraxetan (RIVA [3]; 10 nM, time (day): 5) | growth inhibition by drug plus 177Lu-lilotomab satetraxetan (RIVA [3]; 10 nM, time (day): 6) | growth inhibition by drug plus 177Lu-lilotomab satetraxetan (RIVA [3]; 100 nM, time (day): 3) | growth inhibition by drug plus 177Lu-lilotomab satetraxetan (RIVA [3]; 100 nM, time (day): 4) | growth inhibition by drug plus 177Lu-lilotomab satetraxetan (RIVA [3]; 100 nM, time (day): 5) | growth inhibition by drug plus 177Lu-lilotomab satetraxetan (RIVA [3]; 100 nM, time (day): 6) | growth inhibition by drug alone (RIVA [4]; 10 nM, time (day): 3) | growth inhibition by drug alone (RIVA [4]; 10 nM, time (day): 4) | growth inhibition by drug alone (RIVA [4]; 10 nM, time (day): 5) | growth inhibition by drug alone (RIVA [4]; 10 nM, time (day): 6) | growth inhibition by drug alone (RIVA [4]; 100 nM, time (day): 3) | growth inhibition by drug alone (RIVA [4]; 100 nM, time (day): 4) | growth inhibition by drug alone (RIVA [4]; 100 nM, time (day): 5) | growth inhibition by drug alone (RIVA [4]; 100 nM, time (day): 6) |
| --- | --- | --- | --- | --- | --- | --- | --- | --- | --- | --- | --- | --- | --- | --- | --- | --- | --- | --- | --- | --- | --- | --- | --- | --- | --- | --- | --- | --- | --- | --- | --- | --- |
| CCc1ccc(CCOc2ccc(CC3SC(=O)NC3=O)cc2)nc1 (stereo unspecified) [Pioglitazone (Actos)] | -0.11 | -0.125 | -0.103 | -0.0806 | -0.0965 | -0.0693 | -0.0516 | 0.0915 | -0.113 | -0.0372 | 0.0193 | 0.114 | -0.102 | -0.0405 | 0.0194 | 0.192 | 0.53 | 0.578 | 0.604 | 0.598 | 0.416 | 0.476 | 0.498 | 0.506 |  |  |  |  |  |  |  |  |
| CO[C@H]1C[C@@H]2CC[C@@H](C)[C@@](O)(O2)C(=O)C(=O)N2CCCC[C@H]2C(=O)O[C@H]([C@H](C)C[C@@H]2CC[C@@H](OC(=O)C(C)(CO)CO)[C@H](OC)C2)CC(=O)[C@H](C)/C=C(\C)[C@@H](O)[C@@H](OC)C(=O)[C@H](C)C[C@H](C)/C=C/C=C/C=C/1C [Temsirolimus (Torisel)] | 0.777 | 0.721 | 0.634 | 0.594 | 0.733 | 0.73 | 0.677 | 0.63 | 0.68 | 0.614 | 0.579 | 0.568 | 0.648 | 0.681 | 0.651 | 0.651 | 0.842 | 0.865 | 0.86 | 0.839 | 0.846 | 0.883 | 0.885 | 0.887 |  |  |  |  |  |  |  |  |
| CC(C)n1c(/C=C/C(O)CC(O)CC(=O)O)c(-c2ccc(F)cc2)c2ccccc21 (stereo unspecified) [Fluvastatin sodium (Lescol)] | 0.0449 | -0.0165 | -0.0177 | 0.0304 | -0.0194 | -0.0389 | -0.0543 | 0.0255 | -0.0533 | 0.0114 | 0.0651 | 0.148 | 0.00838 | 0.0135 | 0.0456 | 0.221 | 0.511 | 0.544 | 0.565 | 0.555 | 0.516 | 0.511 | 0.53 | 0.525 | -0.148 | -0.159 | -0.189 | -0.293 | -0.27 | -0.311 | -0.385 | -0.508 |
| COc1ccc(COc2cc3oc(=O)c4cc(C(C)O)ccc4c3cc2OC)cc1 (stereo unspecified) [Palomid 529] | 0.0334 | 0.0194 | -0.0368 | -0.114 | -0.0247 | 0.00321 | -0.0394 | -0.242 | -0.0294 | 0.00126 | 0.0363 | 0.0704 | -0.0939 | 0.0227 | 0.013 | 0.0753 | 0.337 | 0.478 | 0.494 | 0.503 | 0.321 | 0.445 | 0.454 | 0.453 |  |  |  |  |  |  |  |  |
| C[C@@H]1C[C@H]2[C@@H]3CCC4=CC(=O)C=C[C@]4(C)[C@@]3(F)[C@@H](O)C[C@]2(C)[C@@]1(O)C(=O)CO [Dexamethasone] | 0.345 | 0.301 | 0.236 | 0.236 | 0.466 | 0.472 | 0.362 | 0.306 | 0.277 | 0.301 | 0.26 | 0.353 | 0.422 | 0.466 | 0.406 | 0.431 | 0.415 | 0.467 | 0.484 | 0.498 | 0.362 | 0.429 | 0.417 | 0.414 | 0.0365 | 0.0468 | -0.018 | -0.23 | -0.0879 | -0.051 | -0.149 | -0.312 |
